# Target: BRD2
# Test: pooled miR-30 sensor sort-seq; sequence = guide strand
# Conditions: shRNA
# Further: reference of the scale not given here.
row,Sequence,sensor-assay potency score (higher = more potent)
1,TTTCTCATTCGCTTTCTTGGGG,0.425
2,TAAAATCTTGCATACACTCTGA,-0.097
3,TTATTTACAAGTTAGAATCAAC,-0.816

# Target: BRMS1L
# Test: as above
# Conditions: shRNA
row,Sequence,sensor-assay potency score (higher = more potent)
1,TTCTTCTTCTTTCACAGTCTTC,-0.927
2,TTCAAGAATATCAAGATCTTGT,0.566
3,TTCACAGTCTTCATCATCCATT,-0.228
4,TTCTTTACAGATTCTAAGCAGA,-0.334
5,TTCTTTATAAAGTTGATCTTTG,-0.111
6,TATAGCAACAGCTTTTCGCTCT,0.681
7,TTGTAGTTTTGCATCCACCTGA,0.526
8,TTCTGAGCTATCTCCATCCTCG,-0.213
9,TTTGGTAACACTAATAAGGTAA,-0.0586
10,TTCAGATCTAGCACTGTGCAGA,-0.0416
11,TAACATATCAATGAGATCTATT,-0.518
12,TGGACCTGAAACAACAACTGGC,-0.0627

# Target: BRP44L
# Test: as above
# Conditions: shRNA
row,Sequence,sensor-assay potency score (higher = more potent)
1,TCAAAGAATAGCAACAGAGGGC,-0.477
2,ATGAATGTCAAAGAATAGCAAC,-1.23
3,TACCTTGTAGGCAAATCTCATG,-1.15
4,TTTGATAAGCCGCCCTCCCTGG,-0.467
5,TTTTTCATTAAGTAAATTCTAA,-0.748
6,TTAATTGCATATTTTGAGCTAC,-0.357
7,TCGTGTTTGATAAGCCGCCCTC,-0.468
8,TAACATTTTTAAACAGTGGGGA,0.282
9,TTCGGACATAGTCCGCCGCTTT,-1.36
10,TTTTGAGCTACTCTTTATGGAA,-0.685
11,TAGTCCCGGAAATCCTTGCTTC,-0.727
12,TTGCTTCGGACATAGTCCGCCG,-0.944

# Target: BST2
# Test: as above
# Conditions: shRNA
row,Sequence,sensor-assay potency score (higher = more potent)
1,TTCTTGTCCGCGATTCTCACGC,-0.275
2,ATTAGGGCCATCACAGTGTGGT,-0.491
3,ATTCTCACGCTTAAGACCTGGT,-0.0201
4,TTCTCTTCTCAGTCGCTCCACC,-0.48
5,TTGATGGTGAAGATAATCAAGG,-1.58
6,TTTCTCTTCTCAGTCGCTCCAC,0.121
7,TAGTACTTCTTGTCCGCGATTC,-1.14
8,ATGTAGTGATCTCTCCCTCAAG,-1.69
9,TAATGTAGTGATCTCTCCCTCA,0.239
10,TTTGTCCTTGGGCCTTCTCTGC,-1.64
11,TCAAGCTCCTCCACTTTCTTTT,-0.76
12,TACTTCTTGTCCGCGATTCTCA,-0.543
13,TGGTTTTCTCTTCTCAGTCGCT,-0.752

# From the OligoGym collection
